Screening data (PubChem BioAssay)
Jurkat NFkB inh: inhibitors of the PMA/ionomycin-induced NF-kB reporter in Jurkat cells | 0.53% of 330,000 active | PMA/ionomycin-induced NF-kB luciferase reporter, luminescence | AID 435003 | inhibition, % at 4 µM; in the data active = inhibition above about 50%
Beta cell apopt: blocks beta cell apoptosis | INS-1E cytokine-induced death, ATP luminescence, 48 h; percent of positive-control rescue, neutral wells zero | 0.8% of 300,000 active | AID 435005 | protection from apoptosis, % (concentration not given with the values);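 active = Every replicate reaches about 75%, or at least half do and their mean reaches it too, limit read from the data; inconclusive = At least half of replicates reach the limit but their mean does not; inactive = Under half of replicates reach the limit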;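 note: 0% = cytokine-treated negative control wells and 100% = positive control rescue; higher means more ATP so stronger rescue from cytokine killing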
697 NFkB inh: inhibitors of the PMA/ionomycin-induced NF-kB reporter in 697 B cells | 0.33% of 330,000 active | AID 435022 | 697 B-cell NF-kB luciferase reporter, 16 h | inhibition, % at 4 µM; in the data active = inhibition above about 35%
Calb FLC: C. albicans growth modulation with fluconazole; C. albicans CaCi-2 (fluconazole-resistant clinical isolate) + fluconazole, Alamar Blue growth, 48 h; growth inhibition, % (no concentration beside the values); 0.57% of 300,000 active;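 active = growth inhibition above about 58% in most replicates, limit read from the data, passing the limit was not always enough; inconclusive = exactly half the replicates above a set limit; inactive = most replicates below a set limit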;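 note: all wells also contain fluconazole at 8 µg/ml as a sub-toxic cotreatment; 0% = median of DMSO wells and 100% = median of geldanamycin control wells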
Shn3 3UTR inh: reduces Shn3 3'UTR luciferase signal in osteoblasts; Clone20 osteoblast Shn3 3'UTR firefly luciferase, 24 h; inhibition, % at 12.5 µM; 0.52% of 360,000 active; AID 588674;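 active = mean inhibition of at least 75% with every replicate also reaching 75%; inconclusive = mean inhibition at least 75% but some replicate below; inactive = mean inhibition below 75%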;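 note: 0% = median of neutral control wells and 100% = pilot-screen positive control compound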
Jurkat NFkB conf: inhibitors of the PMA/ionomycin-induced NF-kB reporter in Jurkat cells, retest; inhibition, % at 4 µM; shares compounds with Jurkat NFkB inh; 27% of 2,700 active; Jurkat NF-kB luciferase, 16 h; AID 435020;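 active = inhibition reaching about 45% at 4 µM in either replicate, limit read from the data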;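 note: plate controls were PMA/ionomycin stimulated DMSO wells for no effect and unstimulated DMSO wells for full effect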
The depositor's hits bear a star; u = inconclusive; x = not tested or not shown. Most compounds without a hit are left out; they make up all but 2% or so of the library.

SMILES	Jurkat NFkB inh	Beta cell apopt	697 NFkB inh	Calb FLC	Shn3 3UTR inh	others
COc1ccc(OC(=O)N(C)C[C@@H]2OCc3cnnn3CCCC(=O)N([C@@H](C)CO)C[C@H]2C)cc1	x	x	x	x	-11
FC(F)(F)c1ccccc1N1CC1c1ccncc1 (centres undefined)	-10	x	-30	-2	20
COc1cc2cc(C(=O)N3CC(COS(C)(=O)=O)c4ccc(O)cc43)[nH]c2c(OC)c1OC (centres undefined)	x	x	x	x	95*
CC1CCC(C(C)C)C(OC(=O)Cn2c(COc3ccccc3)[n+](C)c3ccccc32)C1 (centres undefined)	24	106*	-25	-5	60
CCN1CCN(CC(c2ccccc2)c2ccccc2)CC1	3	-1	4	-19	-4
O=C(NCc1cccnc1)Nc1ccccc1Cl	13	-2	13	-5	-5
CC(=O)O[C@@]12CO[C@@H]1C[C@H](O)[C@@]1(C)C(=O)[C@H](O)C3=C(C)[C@@H](OC(=O)[C@H](O)[C@@H](NC(=O)c4ccccc4)c4ccccc4)C[C@@](O)([C@@H](OC(=O)c4ccccc4)C12)C3(C)C (some centres undefined)	68*	11	-30	-5	-9	Jurkat NFkB conf=64*
CCOC(=O)C(=CNc1ccc(C(O)(C(=O)OCC)C(F)(F)F)cc1C)C(=O)OCC (centres undefined)	-9	97*	-4	2	54
C=C(C=O)C[C@@H]1C[C@H](O)C2OC3C[C@]4(C)OC5/C=C\CC6OC7C(CC=CCC6OC5CCCC4OC3CC2O1)OC1CC2OC3CC(=O)OC3C[C@@H](C)C[C@@]2(C)OC1C[C@@H]7C (some centres undefined)	101*	124*	-143	12	x	Jurkat NFkB conf=99*
COc1ccc(/C=N\N=C(N)N)cc1	51*	-1	4	7	14	Jurkat NFkB conf=16
CC1CCC2C(C)C(=O)OC3OC4(C)CCC1C32OO4 (centres undefined)	6	15	-21	64	18
CS(=O)(=O)N1Cc2ccccc2-n2nncc2C1	x	x	x	x	-2
COC(=O)C1=C(c2ccc(F)cc2OCc2ccccc2)C[C@@H]2CC[C@H]1N2C(=O)NC1Cc2ccccc2C1	-7	13	-13	x	87*
O=C(O)c1ccc(-[n+]2c(-c3ccccc3)cc(-c3ccccc3)cc2-c2ccccc2)cc1	-7	1	2	-14	0
CC(C)c1oc(=O)cc2c1[C@@H](O)[C@H]1OC(=O)[C@@]3(C)CC[C@@H](O)[C@@]2(C)C13 (some centres undefined)	72*	-11	-19	-5	8	Jurkat NFkB conf=60*
CC(=O)O[C@H]1C(=O)[C@@]2(C)C([C@H](OC(=O)c3ccccc3)[C@]3(O)C[C@H](O)C(C)=C1C3(C)C)[C@]1(OC(C)=O)CO[C@@H]1C[C@H]2O (some centres undefined)	23	x	11	-1	-10
c1ccc(C2CC3CC(c4ccco4)N2O3)cc1 (centres undefined)	19	-1	5	-14	4
NC(N)=N/N=C/c1ccc(N(c2ccccc2)c2ccccc2)cc1	61*	110*	-8	94*	95*	Jurkat NFkB conf=7
Cc1cc(N(CCCl)CCCl)ccc1C=NNC(=O)Cc1cc(=O)oc2cc(O)ccc12	x	x	x	x	11
CC1(C)C[C@H]2C=C(C=O)[C@]3(C=O)C[C@]3(C)[C@H]2C1	94*	105*	-153	-16	97*	Jurkat NFkB conf=52*
Cn1cc(C(=O)OCC(=O)NC2(C#N)CCCCC2)c2ccccc21	-13	x	-19	x	2
Brc1ccc(-[n+]2c(-c3ccccc3)cc(-c3ccccc3)cc2-c2ccccc2)cc1	41	129*	-37	-11	90*
CCCOC(=O)c1ccc(-[n+]2c(-c3ccccc3)cc(-c3ccccc3)cc2-c2ccccc2)cc1	16	123*	-43	-10	52
Oc1ccccc1-[n+]1c(-c2ccccc2)cc(-c2ccccc2)cc1-c1ccccc1	20	42	-15	2	-13
CC1(C)NC(=O)[C@H]2CCCN21	-4	x	-14	-4	11
SMILES	Jurkat NFkB inh	Beta cell apopt	697 NFkB inh	Calb FLC	Shn3 3UTR inh	others
COc1ccccc1N1CCN(Cc2cc(C)c(C)cc2O)CC1	-3	-6	-20	-24	-3
COc1ccc(C(=O)N2C[C@H]3C[C@@H](C2)c2cccc(=O)n2C3)cc1OC	-4	-10	-33	-4	1
NC(=O)CN1CC(c2ccccc2)CC1=O (centres undefined)	11	1	21	-5	7
COC(=O)C1=C(c2ccc(C(C)=O)cc2)C[C@@H]2CC[C@H]1N2C(=O)NCc1ccc(F)cc1	-3	-11	24	x	20
[O-]c1ccccc1-[n+]1c(-c2ccccc2)cc(-c2ccccc2)cc1-c1ccccc1	13	95*	-42	96*	-4
O=C1C(=O)c2cccc3cccc1c23	4	-10	20	-35	-17
COc1ccc(-c2cc(-c3ccccc3)[n+](C)c(-c3ccccc3)c2)cc1	42	109*	-8	103*	15
CC(C)(O)/C=C/C(=O)C(C)(O)C1C(O)CC2(C)C3CC=C4C(C=C(O)C(=O)C4(C)C)C3(C)C(=O)CC12C (centres undefined)	x	x	x	x	89*
CCN1C(=O)N(CC)C(=O)C2(Cc3ccccc3N3CCN(c4ccccc4)CC32)C1=O (centres undefined)	-12	2	-18	0	x
C=CCN(CC=C)Cc1c[nH]c2ccccc12	13	107*	-12	-9	x
COC(=O)C1=C(c2ccccc2)C[C@@H]2CC[C@H]1N2C(=O)NCCCOC(C)C	4	-7	-5	9	9
CN(C)Cc1c[nH]c2ccccc12	-4	-5	10	x	8
COc1cc2c(cc1OC)C1[C@H]3C(=CC[C@H]1OC2O)CCN3C (some centres undefined)	7	0	-8	x	6
CNc1ccc2oc(C[C@H]3O[C@@]4(CC[C@H]3C)O[C@H]([C@H](C)C(=O)c3ccc[nH]3)[C@H](C)C[C@H]4C)nc2c1C(=O)O	23	109*	-61	x	97*
CC1Oc2cc3c(-c4c(O)cc(O)c5c(O)c6c(cc45)OC(C)C(C)C6=O)c(O)cc(O)c3c(O)c2C(=O)C1C (centres undefined)	1	109*	-3	-12	88*
COc1ccc(N/N=C/c2c(O)n(-c3cccc(C)c3)c(=O)[nH]c2=O)cc1	16	-10	25	114*	-7
C=C1C(=O)OC2CC(C)C3C=CC(=O)C3(C)C(O)C12 (centres undefined)	x	x	x	x	97*
